Results: PubChem BioAssay AID652067 (The Scripps Research Institute Molecular Screening Center, 2013)
The campaign covered roughly 370,000 compounds. About 5,400 (1.5%) were called active.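 The calls were made as follows: active = activation above the mean of all tested compounds plus 3 SD (cut at about 5.5% in these data); inactive = the rest.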 The list comes from a sample in which actives are over-represented; it also holds similar structures and randomly drawn compounds.

system: DAF-12 nuclear receptor (Haemonchus contortus); assay: H. contortus DAF-12 nuclear receptor activators, primary screen, cell-based, luminescence, HEK293, lit1-tk-luc reporter (AID 652067); conditions: HEK293 hcDAF-12 lit1-tk-luc reporter, at 6.8 µM, active compounds read high, 0% DMSO, 100% Δ7-dafachronic acid;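 also: 100% = response to 3 µM Δ7-dafachronic acid high control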

Question: How did the activation turn out when CC(C)N(Cc1ccccc1)C(=O)COC(=O)c1cnccn1 was run?
Answer: -0.24% (inactive)

Question: Which activation does the source give for Cc1nc2cc(NC(=O)Nc3cccc(F)c3)ccc2n1C here?
Answer: 11.1% (active)

Question: Cc1ccc(Cc2c(-c3ccc(Cl)cc3)nc3c4ccccc4ccn23)cc1 was tested. Which activation did it give?
Answer: 3.04% (inactive)

Question: For COc1ccc(/C(O)=C2/C(=O)C(=O)N(CC3CCCO3)C2c2ccc(OC)c(OC)c2)cc1 (stereo unspecified), which activation is on record?
Answer: -1.07% (inactive)

Question: For COC(=O)[C@H](C(C)C)N1CCc2nnn(Cc3ccc(C)cc3)c2-c2ccccc2S1(=O)=O, which activation is on record?
Answer: -1.76% (inactive)

Question: How did the activation turn out when O=C(COC(=O)/C=C/c1ccc(Cl)cc1)NC1CCS(=O)(=O)C1 (stereo unspecified) was run?
Answer: -0.16% (inactive)

Question: With CCOc1ccccc1C(=O)N1CCC[C@@H]1C(=O)N1CCC[C@H]1C(=O)NCc1ccccc1 as the compound, how does the activation read?
Answer: -0.98% (inactive)

Question: With O=[N+]([O-])c1ccc2oc(-c3cccc(O)c3)nc2c1 as the compound, how does the activation read?
Answer: 15.4% (active)

Question: With Cc1ccc(-n2c(COc3ccccc3)nnc2SCC(=O)Nc2ccc3c(c2)OCCO3)cc1 as the compound, how does the activation read?
Answer: -2.77% (inactive)

Question: With CC(C)[C@H]1COCCS(=O)(=O)N1Cc1ccccc1-c1cccc2c1sc1ccccc12 as the compound, how does the activation read?
Answer: 1.38% (inactive)

Question: For O=C(CSc1nc2ccccc2s1)NN=Cc1ccc(O)cc1O, which activation is on record?
Answer: -0.04% (inactive)

Question: With CCOC(=O)c1ccc(-c2ccc3ncnc(N(C)Cc4sccc4C)c3c2)o1 as the compound, how does the activation read?
Answer: 0.56% (inactive)

Question: O=C(CCCOc1ccccc1)Nc1cccc(C(=O)O)c1 was tested. Which activation did it give?
Answer: -0.3% (inactive)

Question: How did the activation turn out when CCCn1cc(SCC(N)=O)c2ccccc21 was run?
Answer: 2.17% (inactive)

Question: Clc1ccc(C(Cn2ccnc2)OCc2ccsc2Cl)c(Cl)c1 (stereo unspecified) was tested. Which activation did it give?
Answer: -3.27% (inactive)

Question: With FC(F)(F)c1ccccc1Cc1c(-c2ccccc2)nc2c3ccccc3ccn12 as the compound, how does the activation read?
Answer: 5.96% (active)

Question: With O=C1C(=O)N(Cc2ccc(-c3ccsc3)cc2)c2ccc(OC(F)(F)F)cc21 as the compound, how does the activation read?
Answer: 1.15% (inactive)

Question: With O=C(OCC#CCSc1nnc(-c2ccco2)o1)c1ccc(F)cc1 as the compound, how does the activation read?
Answer: -1.32% (inactive)

Question: Which activation does the source give for COc1ccc(N2CCN(CCNS(=O)(=O)c3ccc(Cl)s3)CC2)cc1 here?
Answer: 0.26% (inactive)

Question: Nc1ccc2c(c1)C(O)c1ccc(Cl)cc1-2 (stereo unspecified) was tested. Which activation did it give?
Answer: 0.07% (inactive)

Question: Which activation does the source give for COc1ccc(N2CCN(C(=O)CCc3nc(-c4ccc(C)cc4)no3)CC2)cc1 here?
Answer: -1.97% (inactive)

Question: Which activation does the source give for CCCc1cc(C(=O)Nc2ccc(Cl)cn2)cs1 here?
Answer: 7.31% (active)

Question: Which activation does the source give for COc1ccc(NC(=O)N(C)C[C@@H]2OCCCC[C@@H](C)Oc3ccc(NC(=O)NC4CCCCC4)cc3C(=O)N([C@H](C)CO)C[C@@H]2C)cc1 here?
Answer: -0.68% (inactive)

Question: For COC(=O)Cc1nnn2c1[C@H](C)[C@H](c1ccccc1[N+](=O)[O-])OCC2, which activation is on record?
Answer: -0.26% (inactive)

Question: How did the activation turn out when CN(C(=O)CSc1nnc(Nc2ccccc2)s1)C1CCS(=O)(=O)C1 (stereo unspecified) was run?
Answer: -0.76% (inactive)

Question: For CC(OC(=O)c1cc2ccccc2[nH]1)C(=O)N(C)c1ccccc1 (stereo unspecified), which activation is on record?
Answer: 2.38% (inactive)

Question: How did the activation turn out when C/C(=N\NC(=S)NC1CCCCC1)c1ccc(C)o1 was run?
Answer: -1.13% (inactive)

Question: Which activation does the source give for CC(=O)N1CCN(c2ccccc2NC(=S)NC(=O)c2cc3ccccc3o2)CC1 here?
Answer: 7.26% (active)

Question: With CCSc1ccccc1C(=O)Nc1ccc2c(c1)OCO2 as the compound, how does the activation read?
Answer: 3.08% (inactive)

Question: COc1cc(NC(=O)C2CCCN(S(=O)(=O)c3ccc(C(C)(C)C)cc3)C2)cc(OC)c1 (stereo unspecified) was tested. Which activation did it give?
Answer: -1.6% (inactive)

Question: For COC(=O)[C@]12C[C@H](CC(=O)N3CCOCC3)C(=O)N(Cc3ccc(Cl)cc3Cl)C1=C[C@H](COCc1ccccc1)O[C@@H]2C, which activation is on record?
Answer: -3.03% (inactive)

Question: Which activation does the source give for CCc1ccccc1NC(=O)CSc1nnc(-c2cccs2)o1 here?
Answer: 2.25% (inactive)

Question: Which activation does the source give for Cc1cccc(C)c1NC(=O)C(c1ccc(C(F)(F)F)cc1)n1c(=O)c(-c2ccco2)nc2ccccc21 (stereo unspecified) here?
Answer: 0.34% (inactive)

Question: For COC(=O)[C@H](C(C)C)N(CCc1cn(Cc2ccccc2)nn1)S(=O)(=O)c1ccc(F)cc1Br, which activation is on record?
Answer: -3.41% (inactive)

Question: With O=C(CSc1nnc(-c2cccc(Cl)c2)n1Cc1ccco1)Nc1ccc(OCc2ccccc2)cc1 as the compound, how does the activation read?
Answer: -3.78% (inactive)

Question: N#Cc1ccc(N2Cc3ccccc3/C2=N/C(=O)Nc2ccc(Cl)cc2)cc1 was tested. Which activation did it give?
Answer: -0.08% (inactive)

Question: Which activation does the source give for O=C(N=C1SC2CS(=O)(=O)CC2N1c1cc(Cl)ccc1Cl)C1CC1 (stereo unspecified) here?
Answer: -1% (inactive)

Question: With COC(=O)[C@]12C[C@H](CC(=O)NCCCN3CCCC3=O)C(=O)N(CCc3ccc(OC)c(OC)c3)C1=C[C@H](COCc1ccccc1)O[C@@H]2C as the compound, how does the activation read?
Answer: -0.83% (inactive)

Question: Which activation does the source give for COC(=O)[C@]12C[C@H](CC(=O)N3CCOCC3)C(=O)N(Cc3ccc(Cl)cc3Cl)C1=C[C@H](C(C)C)O[C@@H]2C1CC1 here?
Answer: -0.53% (inactive)

Question: Which activation does the source give for O=S1(=O)c2c(NCc3ccco3)cccc2Oc2ccccc2CN1Cc1cn(Cc2cccc(C(F)(F)F)c2)nn1 here?
Answer: -2.46% (inactive)

Question: For O=C(CSc1nc2ccccc2n1Cc1ccccc1)NNC(=S)Nc1ccccc1, which activation is on record?
Answer: -1.89% (inactive)

Question: How did the activation turn out when CN(C)c1ccnc2sc(C(=O)c3ccccc3)c(N)c12 was run?
Answer: 6.4% (active)

Question: How did the activation turn out when N#Cc1ccc(OC[C@@H](O)CN2CCC(C(O)(c3ccccc3)c3ccccc3)CC2)c(F)c1 was run?
Answer: 0.25% (inactive)

Question: With CC(C)CNS(=O)(=O)CC1NCCc2ccccc21 (stereo unspecified) as the compound, how does the activation read?
Answer: -2.97% (inactive)

Question: COc1cccc(Cn2cc(COC(=O)Nc3ccc(F)cc3)nn2)c1 was tested. Which activation did it give?
Answer: -2.13% (inactive)

Question: For CC(OC(=O)CNC(=O)c1ccco1)C(=O)Nc1ccc(Cl)cn1 (stereo unspecified), which activation is on record?
Answer: -2.11% (inactive)

Question: How did the activation turn out when Brc1ccc(-c2noc(-c3ccccc3)n2)o1 was run?
Answer: 7.04% (active)

Question: For FC(F)(F)c1cccc(NC(=S)OC2CCC23CCC(c2ccccc2)CC3)c1 (stereo unspecified), which activation is on record?
Answer: -0.73% (inactive)

Question: Cn1c(SCc2nc3ccccc3s2)nnc1-c1ccc2c(c1)OCO2 was tested. Which activation did it give?
Answer: 3.52% (inactive)

Question: With O=C(Nc1nc2ccc(Cl)cc2s1)c1cc(-c2ccc(Cl)cc2)nc2ccccc12 as the compound, how does the activation read?
Answer: 4.5% (inactive)

Question: For CCOC(=O)c1ccccc1NC(=S)N1CCC(C(N)=O)CC1, which activation is on record?
Answer: -0.3% (inactive)

Question: COc1cc2ccccc2cc1C(=O)N(CCN(C)C)c1nc2c(F)cccc2s1 was tested. Which activation did it give?
Answer: 6.37% (active)

Question: For CN(C)CC(=O)N[C@@H]1C[C@@H]2O[C@H](CO)CC[C@@H]2O[C@@H]1CCc1ccc(C#Cc2ccccc2)cc1, which activation is on record?
Answer: -2.47% (inactive)

Question: Which activation does the source give for CC(=O)Oc1ccc2c(=O)oc(-c3ccc([N+](=O)[O-])cc3)nc2c1 here?
Answer: -2.73% (inactive)

Question: Which activation does the source give for COC(=O)[C@]12C[C@H](CC(=O)NCCCCc3ccccc3)C(=O)N(Cc3ccc4c(c3)OCO4)C1=C[C@H](C(C)(C)C)O[C@@H]2C here?
Answer: 2.01% (inactive)

Question: For O=C(O)c1ccccc1-c1ccccc1C(=O)Nc1ccccc1Br, which activation is on record?
Answer: 1.04% (inactive)

Question: Cn1nc(-c2ccccc2)c(CSc2cccc(Cl)c2)c1Cl was tested. Which activation did it give?
Answer: -1.8% (inactive)

Question: For CC(=O)OC12CCCN(C1)/C(=C/c1ccncc1)C2 (stereo unspecified), which activation is on record?
Answer: -0.38% (inactive)

Question: For c1ccc(-c2cc(-c3ccccc3)[nH]n2)cc1, which activation is on record?
Answer: 11.7% (active)

Question: Which activation does the source give for Cc1cc(N2CCN(C(=O)OC(C)(C)C)C[C@H]2C)ccc1N1CCN(Cc2ccccc2)[C@H](C)C1 here?
Answer: 1.47% (inactive)

Question: For O=S(=O)(NC(=S)Nc1ccccc1)c1ccc(F)cc1, which activation is on record?
Answer: 2.29% (inactive)

Question: O=C(OC12CCCN(C1)/C(=C/c1ccccc1)C2)c1ccco1 (stereo unspecified) was tested. Which activation did it give?
Answer: -0.35% (inactive)

Question: For COc1ccc(-c2cc(C3CCN(c4ncccc4[N+](=O)[O-])CC3)[nH]n2)cc1, which activation is on record?
Answer: -1.95% (inactive)

Question: Which activation does the source give for Cc1csc(SCC(=O)Nc2sccc2C#N)n1 here?
Answer: 6.55% (active)

Question: For CC(=O)c1ccc(NC(=O)CSC(=S)N2CCCC2)cc1, which activation is on record?
Answer: 4.8% (inactive)

Question: With Cc1ccc(-c2cn3cc([N+](=O)[O-])ccc3n2)cc1 as the compound, how does the activation read?
Answer: 7.66% (active)

Question: For CCc1ccccc1NC(=O)NCCN1CCCCC1, which activation is on record?
Answer: -0.86% (inactive)

Question: Which activation does the source give for CC(=O)Nc1cccc(C(=O)OCN2C(=O)c3ccccc3C2=O)c1 here?
Answer: 1.25% (inactive)

Question: With O=C(O)CC(CC(=O)N1CCOCC1)c1ccccc1 (stereo unspecified) as the compound, how does the activation read?
Answer: -2.07% (inactive)

Question: With Cc1nn2c(c1-c1ccccc1)N=C(c1ccco1)CC2c1ccccc1 (stereo unspecified) as the compound, how does the activation read?
Answer: -0.56% (inactive)

Question: With CCOC(=O)CNc1nc2ccccc2n2c(C)nnc12 as the compound, how does the activation read?
Answer: -0.04% (inactive)

Question: How did the activation turn out when CCn1cc(CN2CCN(CC(C)(C)C)C(CCO)C2)c2ccccc21 (stereo unspecified) was run?
Answer: 7.54% (active)

Question: How did the activation turn out when NS(=O)(=O)c1ccc2nc(NC(=O)CS(=O)(=O)c3ccc(F)cc3)sc2c1 was run?
Answer: 9.74% (active)

Question: Which activation does the source give for COc1ccc(-c2onc(C)c2-c2ccc3c(c2)OCCO3)c(O)c1 here?
Answer: -2.41% (inactive)

Question: With CCOc1ccc(C2c3[nH]c4ccccc4c3CCN2Cc2cccn2-c2ncccn2)cc1 (stereo unspecified) as the compound, how does the activation read?
Answer: 1.92% (inactive)

Question: For CC(C)(C)NC(=O)C(c1ccncc1)N(C(=O)CNC(=O)c1ccco1)c1ccc2c(c1)OCO2 (stereo unspecified), which activation is on record?
Answer: 6.8% (active)

Question: For CCCN1C(=O)c2[nH]nc(-c3ccccc3)c2C1c1ccccc1 (stereo unspecified), which activation is on record?
Answer: -1.32% (inactive)

Question: How did the activation turn out when Cc1ccc(SCCC(=O)NCc2ccccn2)cc1 was run?
Answer: 0.97% (inactive)

Question: With COc1ccc(SSc2ccc(OC)cc2C(=O)O)c(C(=O)O)c1 as the compound, how does the activation read?
Answer: 0.58% (inactive)

Question: Which activation does the source give for CC(=O)c1ccc(NC(=O)Cn2c(=O)oc3ccccc32)cc1 here?
Answer: -1.53% (inactive)

Question: Which activation does the source give for Cn1c(=O)c(Sc2ccc(Cl)cc2)c(O)c2ccccc21 here?
Answer: 2.05% (inactive)

Question: How did the activation turn out when Cn1ccnc1SCC(=O)Nc1ccc2c(c1)OCCO2 was run?
Answer: 6.79% (active)

Question: With COc1ccc(OC)c(NC(=O)Cn2c(=O)oc3ccccc32)c1 as the compound, how does the activation read?
Answer: -1.37% (inactive)

Question: Which activation does the source give for c1cncc(CNc2ccnc(-c3ccc4c(c3)OCO4)n2)c1 here?
Answer: 0.49% (inactive)

Question: With Cn1c(SCC(=O)c2ccccc2)ncc(C(=O)Nc2ccc(F)cc2)c1=O as the compound, how does the activation read?
Answer: 0.15% (inactive)

Question: Cc1ccc(Cl)cc1NC(=O)C1CCCN(c2cnccn2)C1 (stereo unspecified) was tested. Which activation did it give?
Answer: -1.45% (inactive)
